Assay results reported in PubChem BioAssay (Tox21).
Results filed as inconclusive are left out. Active and inactive are the calls of the source. Unless noted, calls follow the shape of the dose curve; as a rule, active = well fitted curve in the direction sought with a large enough effect in the repeat runs; inconclusive = weak or mixed curves; inactive = no such curve, though single readings can be large; an effect the other way counts as inactive or inconclusive.

Key:
[1] = qHTS assay to identify small molecule agonists of the hypoxia (HIF-1) signaling pathway - cell viability counter screen (AID 1224844; calls by dose curve; also: nearly all actives have a fitted effect of over 50% in size)
Procedure, shortened: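 ME-180 HRE-bla cells, 2,000/well, 0.5% dialyzed FBS; 5 hr settle, 17 hr compound at 37C/5% CO2; CCF4-AM reporter read first, then CellTiter-Glo luminescence after 30 min RT.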

[2] = qHTS assay to identify small molecule agonists of H2AX (AID 1224845; active = well fitted activation curve with a large enough effect in the signal ratio in the repeat runs, not every such curve was filed as active; the % refers to the signal ratio; also: potency is read from the fitted curve at half-maximal effect)
Procedure, shortened: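 Wild-type CHO-K1 cells plated overnight, then exposed 3 hr at 37C to compounds at 15 concentrations (0.76% DMSO). Lysed, then HTRF anti-pH2AX(S139)-cryptate/anti-H2AX-d2 detection after 24 hr at room temperature; emissions 665 and 620 nm.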

[3] = qHTS assay to identify small molecule agonists of the hypoxia (HIF-1) signaling pathway (AID 1224846; active = well fitted activation curve with a large enough effect in the signal ratio in the repeat runs, not every such curve was filed as active; the % refers to the signal ratio)
Procedure, shortened: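 Cell line: CellSensor HRE-bla ME-180; 2,000 cells/well; 0.5% dialyzed FBS; 5 h preincubation; DMSO compound pin transfer; 17 h, 37C, 5% CO2; CCF4-AM added; bla FRET signal scored for activation.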

[4] = qHTS assay to identify small molecule antagonists of the estrogen related receptor (ERR) signaling pathway from Tox21 library (AID 1224848); also: nearly all actives have a fitted effect of over 50% in size
Procedure, shortened: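 Cells: ERR line, 2,000/well; 6 h preincubation 37 C/5% CO2. Cpd in DMSO via pin tool; 18 h, 37 C. ONE-Glo, 30 min RT, luminescence.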

[5] = qHTS assay to identify small molecule agonists of the estrogen related receptor (ERR) signaling pathway from Tox21 library (AID 1224849; calls by dose curve; also: nearly all actives have a fitted effect of over 15% in size); conditions: ERR reporter cell line, ONE-Glo luciferase, 18 h; at 92.4 µM (top of the series) unless noted
Procedure, shortened: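 ERR cells, 6 h pre-incubation 37 C/5% CO2; cpd in DMSO pinned; 18 h 37 C; ONE-Glo added, 30 min RT; luminescence read. Agonist mode, qHTS.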

[6] = qHTS RealTime-Glo MT Cell Viability Assay in HepG2 cells - 24 hour (AID 1224867); also: nearly all actives have a fitted effect of over 50% in size
Procedure, shortened: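 Luminescence read-out: viable HepG2 cells reduce a prosubstrate to a NanoLuc substrate, giving a signal proportional to live cell number. Reads taken at 0, 8, 16, 24, 32 and 40 h of compound exposure at 37 C.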

[7] = A CellTox Green Cytotoxicity Assay to monitor cytotoxicity in HEK293 cells - 0 hour (AID 1224869); also: nearly all actives have a fitted effect of over 50% in size
Procedure, shortened: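 Nonlytic real-time cytotoxicity: HEK293 + CellTox Green reagent plated, 5 h preincubation, pintool compound addition (23 nL in DMSO), 37 C for 40 h, fluorescence measured at successive time points.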

[8] = qHTS RealTime-Glo MT Cell Viability Assay in HepG2 cells - 40 hour (AID 1224870); also: nearly all actives have a fitted effect of over 50% in size
Procedure, shortened: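 HepG2 cells mixed with RealTime-Glo MT reagents (NanoLuc plus cell-permeant prosubstrate) were seeded at 600 cells/well, incubated 5 h at 37 C/5% CO2, then pinned with compounds in DMSO; nonlytic luminescence tracked viability during 40 h treatment.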

[9] = qHTS assay to identify small molecule agonists of H2AX - cell viability counter screen (AID 1224847; calls by dose curve; also: top concentration of the series differs between compounds; nearly all actives have a fitted effect of over 30% in size)
Procedure, shortened: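 We seed wild-type CHO-K1 cells overnight, treat them for 3 hr at 37C with compounds in 15-concentration series, and quantify remaining viability by CellTiter-Glo luminescence.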

[10] = qHTS RealTime-Glo MT Cell Viability Assay in HEK293 cells - 32 hour (AID 1224868)
Procedure, shortened: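 Nonlytic real-time viability readout: viable cells convert prosubstrate to NanoLuc substrate, giving luminescence proportional to live cell number. HEK293, 600 cells/well, compound added after 5 h, continuous culture at 37 C.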
% is scaled to controls: 0 for no effect and ±100 for the full control effect.

CCCCCCOc1ccc(N)cc1
active: Potency [2] 56.6 µM
inactive: Potency [1] | outcome [3] | Potency [4] | activity change, positive = activation [5] 2.67% | Potency [6] | Potency [7] | Potency [8]

O=C1CCCCCCCCCCC(=O)OCCO1
inactive: Potency [1] | Potency [2] | outcome [3] | Potency [6] | Potency [7] | Potency [8]

CCCCC(=O)O[C@]1(C(=O)CO)[C@H](C)C[C@H]2[C@@H]3CCC4=CC(=O)C=C[C@]4(C)[C@@]3(F)[C@@H](O)C[C@@]21C
inactive: Potency [1] | Potency [2] | Potency [9] | Potency [4] | activity change, positive = activation [5] -4.32% [at 42.5 µM] | Potency [6] | Potency [10] | Potency [7] | Potency [8]

CN(CC1(C)CCCO1)S(=O)(=O)c1ccc(Cl)c(S(N)(=O)=O)c1 (stereo unspecified)
inactive: Potency [1] | Potency [2] | outcome [3] | Potency [9] | Potency [6] | Potency [10] | Potency [7] | Potency [8]

O=C(O[C@@H](C(=O)O)[C@@H](OC(=O)c1ccccc1)C(=O)O)c1ccccc1
inactive: Potency [1] | Potency [2] | Potency [9] | Potency [4] | activity change, positive = activation [5] -13.3% | Potency [6] | Potency [10] | Potency [7] | Potency [8]

C=C(C)C(=O)OCCOP(=O)(O)O
inactive: Potency [1] | Potency [2] | outcome [3] | Potency [9] | Potency [6] | Potency [7] | Potency [8]

CC(C)=CCCC(C)CCOC=O (stereo unspecified)
inactive: Potency [1] | Potency [2] | outcome [3] | Potency [9] | Potency [6] | Potency [7] | Potency [8]

Cc1cc(S(=O)(=O)O)c(N)cc1Cl
inactive: Potency [1] | Potency [2] | outcome [3] | Potency [9] | Potency [6] | Potency [7] | Potency [8]

CC(C)=CCC[C@](C)(O)[C@@H]1CC=C(C)CC1
inactive: Potency [1] | Potency [2] | outcome [3] | Potency [6] | Potency [10] | Potency [7] | Potency [8]

CCCCCOc1ccc(C2SC(=O)NC2=O)cc1OCC (stereo unspecified)
inactive: Potency [1] | Potency [2] | outcome [3] | Potency [9] | Potency [6] | Potency [7] | Potency [8]

CC(=O)O[C@H]1CC[C@@]2(C)C(=CC[C@@H]3[C@@H]2CC[C@]2(C)C(C(C)=O)=CC[C@@H]32)C1
inactive: Potency [1] | Potency [2] | outcome [3] | Potency [6] | Potency [7] | Potency [8]

C/C(=N\O)[C@@H](C)NCC(C)(C)CN[C@H](C)/C(C)=N/O
inactive: Potency [1] | Potency [2] | outcome [3] | Potency [9] | Potency [6] | Potency [10] | Potency [7] | Potency [8]

CCN(CC)CCNC(=O)COc1ccc(Cl)cc1
inactive: Potency [1] | Potency [2] | outcome [3] | Potency [9] | Potency [6] | Potency [10] | Potency [7] | Potency [8]

N#CSCC(=O)O
inactive: Potency [1] | Potency [2] | Potency [9] | Potency [4] | activity change, positive = activation [5] 4.98% [at 42.5 µM] | Potency [6] | Potency [10] | Potency [7] | Potency [8]

CCC(=O)Nc1ccc(O)cc1
inactive: Potency [1] | Potency [2] | outcome [3] | Potency [9] | Potency [6] | Potency [7] | Potency [8]

NC(Cc1ccc(F)cc1)C(=O)O (stereo unspecified)
inactive: activity change, negative = cytotoxicity [1] 1.08% [at 6.97 µM] | activation (H2AX phosphorylation) [2] -2.92% [at 14 µM] | activity change, negative = cytotoxicity [9] 0.454% [at 14 µM] | activity, negative = inhibition [4] 1.15% [at 8.39 µM] | activity change, positive = activation [5] 0.59% [at 8.39 µM] | activity change, negative = cytotoxicity [6] -1.43% [at 6.97 µM] | activity change, negative = cytotoxic [10] -0.0847% [at 6.97 µM] | cytotoxicity [7] 7.03% [at 6.97 µM] | activity change, negative = cytotoxic [8] -10.7% [at 6.97 µM]

NC1=NCC2c3ccccc3Cc3ccccc3N12 (stereo unspecified)
inactive: Potency [1] | Potency [2] | outcome [3] | Potency [9] | Potency [6] | Potency [7] | Potency [8]

CNCCC(Oc1ccccc1OC)c1ccccc1 (stereo unspecified)
inactive: Potency [1] | Potency [2] | Potency [9] | Potency [4] | activity change, positive = activation [5] -5.63% [at 42.5 µM] | Potency [6] | Potency [10] | Potency [7] | Potency [8]

CC(C)c1ccccc1
inactive: Potency [1] | Potency [2] | outcome [3] | Potency [9] | Potency [6] | Potency [7] | Potency [8]

CCCN(CCC)C(=O)C(CCC(=O)O)NC(=O)c1ccccc1 (stereo unspecified)
inactive: Potency [1] | Potency [2] | Potency [9] | Potency [4] | activity change, positive = activation [5] 0.999% [at 42.5 µM] | Potency [6] | Potency [10] | Potency [7] | Potency [8]

CN(C)C(=O)NC1(c2ccccc2)CCN(CCC[C@]2(c3ccc(Cl)c(Cl)c3)CCCN(C(=O)c3ccccc3)C2)CC1
inactive: activity change, negative = cytotoxicity [1] -18.7% [at 15.8 µM] | activation (H2AX phosphorylation) [2] 5.48% [at 31.6 µM] | activation [3] 0.323% [at 15.8 µM] | activity change, negative = cytotoxicity [9] -0.817% [at 31.6 µM] | activity change, negative = cytotoxicity [6] -9.68% [at 15.8 µM] | cytotoxicity [7] -1.6% [at 15.8 µM] | activity change, negative = cytotoxic [8] -4.9% [at 15.8 µM]
